According to paper PMC7862700, “An all-to-all approach to the identification of sequence-specific readers for epigenetic DNA modifications on cytosine”:

Key:
Assay in all cases: DAPPL (digital affinity profiling via proximity ligation, sequencing); 10 mM Tris-HCl pH 7.5, 50 mM NaCl, 1 mM DTT, 4% glycerol, room temperature, 30 min; GST-TFs on glutathione beads, 16-mer random dsDNA library, 0.1% formaldehyde crosslink after washing; high values mean tight binding
Conditions in all cases: protein: recombinant; tags: N-terminal GST; dsDNA, one strand shown
FLI1 = target: T1, FLI1 (Homo sapiens, UniProt Q01543 1-452)
T1 sequence: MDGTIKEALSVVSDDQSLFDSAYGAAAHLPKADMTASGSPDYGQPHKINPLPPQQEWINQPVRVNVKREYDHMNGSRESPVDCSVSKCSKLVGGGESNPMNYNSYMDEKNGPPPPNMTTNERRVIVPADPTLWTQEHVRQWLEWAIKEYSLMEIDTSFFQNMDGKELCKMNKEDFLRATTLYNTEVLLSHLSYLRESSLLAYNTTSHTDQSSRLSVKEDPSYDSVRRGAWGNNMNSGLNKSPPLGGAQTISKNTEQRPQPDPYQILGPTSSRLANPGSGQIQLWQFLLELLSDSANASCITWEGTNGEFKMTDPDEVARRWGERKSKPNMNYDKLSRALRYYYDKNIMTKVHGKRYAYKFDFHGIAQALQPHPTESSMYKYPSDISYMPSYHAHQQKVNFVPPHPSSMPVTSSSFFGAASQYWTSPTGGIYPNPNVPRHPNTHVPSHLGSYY
Method in brief: (§1)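 GST fusions of human transcription factors were expressed in yeast and captured with glutathione beads. Once given DNA barcodes and pooled alongside a tag-only sample, they were incubated for 30 min at room temperature with 200 nmole of a random double-stranded 16-mer DNA library in Tris/NaCl/DTT/glycerol buffer, then washed, crosslinked (0.1% formaldehyde), proximity-ligated, PCR-amplified and sequenced on an Illumina NextSeq500. The binding signal of each hexamer is its read frequency for a factor divided by its frequency for the tag-only sample.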

ELK1 = target: T2, ELK1 (Homo sapiens, UniProt P19419 1-428)
T2 sequence: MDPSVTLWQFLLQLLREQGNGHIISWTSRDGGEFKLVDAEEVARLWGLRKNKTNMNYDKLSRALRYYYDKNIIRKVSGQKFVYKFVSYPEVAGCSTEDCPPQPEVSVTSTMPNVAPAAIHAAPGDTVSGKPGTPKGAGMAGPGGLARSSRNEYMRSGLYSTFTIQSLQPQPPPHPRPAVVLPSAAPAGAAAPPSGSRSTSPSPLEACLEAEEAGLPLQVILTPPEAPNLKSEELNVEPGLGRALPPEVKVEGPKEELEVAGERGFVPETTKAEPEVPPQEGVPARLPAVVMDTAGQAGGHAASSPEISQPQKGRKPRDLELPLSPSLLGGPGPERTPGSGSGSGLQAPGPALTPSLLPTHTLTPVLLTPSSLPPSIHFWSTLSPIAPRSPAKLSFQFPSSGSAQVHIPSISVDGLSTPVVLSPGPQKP
Method in brief: as §1

GABPA = target: T3, GABPA (Homo sapiens, UniProt Q06546 1-454)
T3 sequence: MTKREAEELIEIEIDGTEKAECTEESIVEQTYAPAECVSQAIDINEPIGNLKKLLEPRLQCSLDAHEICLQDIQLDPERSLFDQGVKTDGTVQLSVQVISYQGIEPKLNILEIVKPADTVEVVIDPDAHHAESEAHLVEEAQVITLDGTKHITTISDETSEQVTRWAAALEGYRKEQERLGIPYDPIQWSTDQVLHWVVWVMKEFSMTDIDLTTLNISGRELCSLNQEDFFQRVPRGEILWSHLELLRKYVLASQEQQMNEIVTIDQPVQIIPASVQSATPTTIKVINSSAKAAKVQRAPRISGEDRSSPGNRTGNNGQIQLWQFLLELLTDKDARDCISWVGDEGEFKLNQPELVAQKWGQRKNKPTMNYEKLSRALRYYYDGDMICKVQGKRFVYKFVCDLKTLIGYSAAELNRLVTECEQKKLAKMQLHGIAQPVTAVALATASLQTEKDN
Method in brief: as §1

ERG = target: T4, ERG (Homo sapiens, UniProt P11308 1-479)
T4 sequence: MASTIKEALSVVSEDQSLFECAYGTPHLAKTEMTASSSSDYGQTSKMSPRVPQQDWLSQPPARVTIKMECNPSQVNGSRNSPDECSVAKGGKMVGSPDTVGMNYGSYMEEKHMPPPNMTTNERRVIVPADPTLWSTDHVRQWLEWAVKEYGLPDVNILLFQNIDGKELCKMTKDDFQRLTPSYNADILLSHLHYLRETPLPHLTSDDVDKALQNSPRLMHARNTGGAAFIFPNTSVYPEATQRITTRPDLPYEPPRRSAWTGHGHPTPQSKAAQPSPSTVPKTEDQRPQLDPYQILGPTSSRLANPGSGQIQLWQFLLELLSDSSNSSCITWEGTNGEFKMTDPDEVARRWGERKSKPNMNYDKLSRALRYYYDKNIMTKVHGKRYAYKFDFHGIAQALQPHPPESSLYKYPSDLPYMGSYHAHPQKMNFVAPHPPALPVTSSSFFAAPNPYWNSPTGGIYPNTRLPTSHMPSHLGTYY
Method in brief: as §1

ELF1 = ELF1 (Homo sapiens, UniProt P32519 1-619)
Chain of ELF1 (P32519 whole entry): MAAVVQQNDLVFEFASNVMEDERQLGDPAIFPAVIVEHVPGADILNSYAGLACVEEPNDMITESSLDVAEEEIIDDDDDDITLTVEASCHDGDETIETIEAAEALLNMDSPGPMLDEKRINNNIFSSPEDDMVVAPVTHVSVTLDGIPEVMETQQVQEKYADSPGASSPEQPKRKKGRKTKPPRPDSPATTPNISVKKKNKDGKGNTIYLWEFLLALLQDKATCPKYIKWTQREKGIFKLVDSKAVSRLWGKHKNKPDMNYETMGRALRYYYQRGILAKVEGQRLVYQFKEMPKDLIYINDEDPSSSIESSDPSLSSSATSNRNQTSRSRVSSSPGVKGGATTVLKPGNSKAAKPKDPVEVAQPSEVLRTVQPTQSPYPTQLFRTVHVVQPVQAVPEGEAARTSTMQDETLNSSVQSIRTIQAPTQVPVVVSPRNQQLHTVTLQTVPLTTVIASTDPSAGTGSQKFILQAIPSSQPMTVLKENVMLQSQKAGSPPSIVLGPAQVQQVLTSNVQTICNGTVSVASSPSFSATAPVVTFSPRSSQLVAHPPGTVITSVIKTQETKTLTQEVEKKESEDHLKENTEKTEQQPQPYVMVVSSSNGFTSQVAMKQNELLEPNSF
Method in brief: as §1

EHF = target: T5, EHF (Homo sapiens, UniProt Q9NZC4 1-300)
T5 sequence: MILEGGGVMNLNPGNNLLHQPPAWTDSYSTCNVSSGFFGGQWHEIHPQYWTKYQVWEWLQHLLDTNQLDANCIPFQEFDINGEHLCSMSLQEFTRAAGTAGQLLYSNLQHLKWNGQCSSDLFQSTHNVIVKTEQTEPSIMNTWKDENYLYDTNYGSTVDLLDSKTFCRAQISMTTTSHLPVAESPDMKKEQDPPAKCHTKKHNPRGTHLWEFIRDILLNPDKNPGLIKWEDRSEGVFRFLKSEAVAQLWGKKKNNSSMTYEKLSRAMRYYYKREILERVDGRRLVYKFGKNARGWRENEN
Method in brief: as §1

SPI1 = SPI1 (Homo sapiens, UniProt P17947 1-270)
Method in brief: as §1

SPIB = SPIB (Homo sapiens, UniProt Q01892 1-262)
Chain of SPIB (Q01892 whole entry): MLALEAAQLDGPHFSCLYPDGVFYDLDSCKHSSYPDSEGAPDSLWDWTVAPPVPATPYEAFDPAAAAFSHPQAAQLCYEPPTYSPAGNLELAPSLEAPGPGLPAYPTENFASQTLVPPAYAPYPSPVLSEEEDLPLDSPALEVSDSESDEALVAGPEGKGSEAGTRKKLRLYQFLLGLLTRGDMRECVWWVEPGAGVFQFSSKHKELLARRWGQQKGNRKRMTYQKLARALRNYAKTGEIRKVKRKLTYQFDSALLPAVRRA
Method in brief: as §1

ELK3 = target: T6, ELK3 (Homo sapiens, UniProt P41970 1-407)
T6 sequence: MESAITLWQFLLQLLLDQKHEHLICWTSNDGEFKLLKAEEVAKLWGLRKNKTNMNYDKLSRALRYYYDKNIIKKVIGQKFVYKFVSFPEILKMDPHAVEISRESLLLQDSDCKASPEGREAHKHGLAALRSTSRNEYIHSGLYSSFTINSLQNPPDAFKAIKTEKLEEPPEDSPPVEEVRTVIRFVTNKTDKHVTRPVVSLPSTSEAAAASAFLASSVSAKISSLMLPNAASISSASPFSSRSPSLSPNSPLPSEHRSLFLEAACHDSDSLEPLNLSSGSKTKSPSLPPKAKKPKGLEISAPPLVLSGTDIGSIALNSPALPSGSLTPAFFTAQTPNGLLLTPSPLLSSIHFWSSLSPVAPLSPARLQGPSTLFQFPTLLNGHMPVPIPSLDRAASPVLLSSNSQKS
Method in brief: as §1

## TGTATC
FLI1
  binding signal: 1.65 fold enrichment (6-mer frequency, TF over GST control)
ELK1
  binding signal: 1.39 fold enrichment (6-mer frequency, TF over GST control)
GABPA
  binding signal: 1.45 fold enrichment (6-mer frequency, TF over GST control)
ERG
  binding signal: 1.39 fold enrichment (6-mer frequency, TF over GST control)
ELF1
  binding signal: 1.38 fold enrichment (6-mer frequency, TF over GST control)
EHF
  binding signal: 1.36 fold enrichment (6-mer frequency, TF over GST control)
SPI1
  binding signal: 1.37 fold enrichment (6-mer frequency, TF over GST control)
SPIB
  binding signal: 1.45 fold enrichment (6-mer frequency, TF over GST control)
ELK3
  binding signal: 1.44 fold enrichment (6-mer frequency, TF over GST control)

## CCGGCC
FLI1
  binding signal: 1.27 fold enrichment (6-mer frequency, TF over GST control)
ELK1
  binding signal: 1.27 fold enrichment (6-mer frequency, TF over GST control)
GABPA
  binding signal: 1.13 fold enrichment (6-mer frequency, TF over GST control)
ERG
  binding signal: 1.18 fold enrichment (6-mer frequency, TF over GST control)
ELF1
  binding signal: 1.16 fold enrichment (6-mer frequency, TF over GST control)
EHF
  binding signal: 1.1 fold enrichment (6-mer frequency, TF over GST control)
SPI1
  binding signal: 1.04 fold enrichment (6-mer frequency, TF over GST control)
SPIB
  binding signal: 1.18 fold enrichment (6-mer frequency, TF over GST control)
ELK3
  binding signal: 1.33 fold enrichment (6-mer frequency, TF over GST control)

## CCGACT
FLI1
  binding signal: 1.43 fold enrichment (6-mer frequency, TF over GST control)
ELK1
  binding signal: 1.6 fold enrichment (6-mer frequency, TF over GST control)
GABPA
  binding signal: 1.48 fold enrichment (6-mer frequency, TF over GST control)
ERG
  binding signal: 1.52 fold enrichment (6-mer frequency, TF over GST control)
ELF1
  binding signal: 1.44 fold enrichment (6-mer frequency, TF over GST control)
EHF
  binding signal: 1.48 fold enrichment (6-mer frequency, TF over GST control)
SPI1
  binding signal: 1.4 fold enrichment (6-mer frequency, TF over GST control)
SPIB
  binding signal: 1.64 fold enrichment (6-mer frequency, TF over GST control)
ELK3
  binding signal: 1.58 fold enrichment (6-mer frequency, TF over GST control)

## TCATGC
FLI1
  binding signal: 1.17 fold enrichment (6-mer frequency, TF over GST control)
ELK1
  binding signal: 1.22 fold enrichment (6-mer frequency, TF over GST control)
GABPA
  binding signal: 1.19 fold enrichment (6-mer frequency, TF over GST control)
ERG
  binding signal: 1.11 fold enrichment (6-mer frequency, TF over GST control)
ELF1
  binding signal: 1.11 fold enrichment (6-mer frequency, TF over GST control)
EHF
  binding signal: 1.15 fold enrichment (6-mer frequency, TF over GST control)
SPI1
  binding signal: 1.07 fold enrichment (6-mer frequency, TF over GST control)
SPIB
  binding signal: 1.2 fold enrichment (6-mer frequency, TF over GST control)
ELK3
  binding signal: 1.1 fold enrichment (6-mer frequency, TF over GST control)

## TGTGAC
FLI1
  binding signal: 1.05 fold enrichment (6-mer frequency, TF over GST control)
ELK1
  binding signal: 1.09 fold enrichment (6-mer frequency, TF over GST control)
GABPA
  binding signal: 1.15 fold enrichment (6-mer frequency, TF over GST control)
ERG
  binding signal: 1.08 fold enrichment (6-mer frequency, TF over GST control)
ELF1
  binding signal: 1.16 fold enrichment (6-mer frequency, TF over GST control)
EHF
  binding signal: 1.01 fold enrichment (6-mer frequency, TF over GST control)
SPI1
  binding signal: 1.17 fold enrichment (6-mer frequency, TF over GST control)
SPIB
  binding signal: 1.22 fold enrichment (6-mer frequency, TF over GST control)
ELK3
  binding signal: 1.1 fold enrichment (6-mer frequency, TF over GST control)

## AGCTGC
FLI1
  binding signal: 1.16 fold enrichment (6-mer frequency, TF over GST control)
ELK1
  binding signal: 1.16 fold enrichment (6-mer frequency, TF over GST control)
GABPA
  binding signal: 1.17 fold enrichment (6-mer frequency, TF over GST control)
ERG
  binding signal: 1.1 fold enrichment (6-mer frequency, TF over GST control)
ELF1
  binding signal: 1.18 fold enrichment (6-mer frequency, TF over GST control)
EHF
  binding signal: 1.18 fold enrichment (6-mer frequency, TF over GST control)
SPI1
  binding signal: 1.11 fold enrichment (6-mer frequency, TF over GST control)
SPIB
  binding signal: 1.24 fold enrichment (6-mer frequency, TF over GST control)
ELK3
  binding signal: 1.01 fold enrichment (6-mer frequency, TF over GST control)

## CTATAA
FLI1
  binding signal: 1.26 fold enrichment (6-mer frequency, TF over GST control)
ELK1
  binding signal: 1.22 fold enrichment (6-mer frequency, TF over GST control)
GABPA
  binding signal: 1.18 fold enrichment (6-mer frequency, TF over GST control)
ERG
  binding signal: 1.2 fold enrichment (6-mer frequency, TF over GST control)
ELF1
  binding signal: 1.27 fold enrichment (6-mer frequency, TF over GST control)
EHF
  binding signal: 1.12 fold enrichment (6-mer frequency, TF over GST control)
SPI1
  binding signal: 1.25 fold enrichment (6-mer frequency, TF over GST control)
SPIB
  binding signal: 1.35 fold enrichment (6-mer frequency, TF over GST control)
ELK3
  binding signal: 1.25 fold enrichment (6-mer frequency, TF over GST control)

## GATGAA
FLI1
  binding signal: 1.23 fold enrichment (6-mer frequency, TF over GST control)
ELK1
  binding signal: 1.26 fold enrichment (6-mer frequency, TF over GST control)
GABPA
  binding signal: 1.2 fold enrichment (6-mer frequency, TF over GST control)
ERG
  binding signal: 1.17 fold enrichment (6-mer frequency, TF over GST control)
ELF1
  binding signal: 1.18 fold enrichment (6-mer frequency, TF over GST control)
EHF
  binding signal: 1.15 fold enrichment (6-mer frequency, TF over GST control)
SPI1
  binding signal: 1.1 fold enrichment (6-mer frequency, TF over GST control)
SPIB
  binding signal: 1.24 fold enrichment (6-mer frequency, TF over GST control)
ELK3
  binding signal: 1.11 fold enrichment (6-mer frequency, TF over GST control)
